# Like-named read-outs stand apart in the source and are kept apart here.
# Columns and labels:
# CHEK1 = details: read-out: apparent Kd, n = 1
# ERN1 = details: read-out: apparent Kd, n = 1
# [1] = compound concentrations:100 nM and 1000 nM (sheet 'Lestaurtinib' of Supplementary Table 1),run:Lestaurtinib_02601_R1,Plate:MR018
# [2] = compound concentrations:100 nM and 1000 nM (sheet 'Lestaurtinib' of Supplementary Table 1),run:Lestaurtinib_02601_R3,Plate:MR018
# [3] = compound concentrations:100 nM and 1000 nM (sheet 'Lestaurtinib' of Supplementary Table 1),run:Lestaurtinib_02606_R1,Plate:MR019
# [4] = compound concentrations:100 nM and 1000 nM (sheet 'Lestaurtinib' of Supplementary Table 1),run:Lestaurtinib_02606_R2,Plate:MR019
# [5] = compound concentrations:100 nM and 1000 nM (sheet 'Lestaurtinib' of Supplementary Table 1),run:Lestaurtinib_02606_R3,Plate:MR019
# [6] = compound concentrations:100 nM and 1000 nM (sheet 'Lestaurtinib' of Supplementary Table 1),run:Lestaurtinib_02624_R2,Plate:MR020
# [7] = compound concentrations:100 nM and 1000 nM (sheet 'Lestaurtinib' of Supplementary Table 1),run:Lestaurtinib_02624_R3,Plate:MR020
# [8] = compound concentrations:100 nM and 1000 nM (sheet 'Lestaurtinib' of Supplementary Table 1),run:Lestaurtinib_02724_R3,Plate:MR021
# [9] = compound concentrations:100 nM and 1000 nM (sheet 'Lestaurtinib' of Supplementary Table 1),run:Lestaurtinib_02741_R1,Plate:MR023
# [10] = compound concentrations:100 nM and 1000 nM (sheet 'Lestaurtinib' of Supplementary Table 1),run:Lestaurtinib_02748_R3,Plate:MR024
substance,measurement,setting,value
Lestaurtinib,potency estimated from few doses,CHEK1; [1],98 nM
same,potency estimated from few doses,CHEK1; [2],78.8 nM
same,potency estimated from few doses,CHEK1; [3],88.5 nM
same,potency estimated from few doses,CHEK1; [4],74.1 nM
same,potency estimated from few doses,CHEK1; [5],97 nM
same,potency estimated from few doses,CHEK1; [6],93 nM
same,potency estimated from few doses,CHEK1; [7],79 nM
same,potency estimated from few doses,CHEK1; [8],92 nM
same,potency estimated from few doses,CHEK1; [9],88 nM
same,potency estimated from few doses,"CHEK1; compound concentrations:100 nM and 1000 nM (sheet 'Lestaurtinib' of Supplementary Table 1),run:Lestaurtinib_02748_R1,Plate:MR024",69.5 nM
same,potency estimated from few doses,CHEK1; [10],80.1 nM
same,potency estimated from few doses,"CHEK1; compound concentrations:100 nM and 1000 nM (sheet 'Lestaurtinib' of Supplementary Table 1),run:Lestaurtinib_02752_R1,Plate:MR025",75.5 nM
same,potency estimated from few doses,"CHEK1; compound concentrations:100 nM and 1000 nM (sheet 'Lestaurtinib' of Supplementary Table 1),run:Lestaurtinib_02765_R2,Plate:MR026",98.7 nM
same,potency estimated from few doses,"CHEK1; compound concentrations:100 nM and 1000 nM (sheet 'Lestaurtinib' of Supplementary Table 1),run:Lestaurtinib_02765_R3,Plate:MR026",75.5 nM
same,potency estimated from few doses,"CHEK1; compound concentrations:100 nM and 1000 nM (sheet 'Lestaurtinib' of Supplementary Table 1),run:Lestaurtinib_02766_R1,Plate:MR027",92 nM
same,potency estimated from few doses,"CHEK1; compound concentrations:100 nM and 1000 nM (sheet 'Lestaurtinib' of Supplementary Table 1),run:Lestaurtinib_02766_R2,Plate:MR027",71.2 nM
same,potency estimated from few doses,"CHEK1; compound concentrations:100 nM and 1000 nM (sheet 'Lestaurtinib' of Supplementary Table 1),run:Lestaurtinib_02766_R3,Plate:MR027",82.7 nM
same,potency estimated from few doses,"CHEK1; compound concentrations:100 nM and 1000 nM (sheet 'Lestaurtinib' of Supplementary Table 1),run:Lestaurtinib_02768_R1,Plate:MR028",82.7 nM
same,potency estimated from few doses,"CHEK1; compound concentrations:100 nM and 1000 nM (sheet 'Lestaurtinib' of Supplementary Table 1),run:Lestaurtinib_02768_R3,Plate:MR028",86.1 nM
same,potency estimated from few doses,"CHEK1; compound concentrations:100 nM and 1000 nM (sheet 'Lestaurtinib' of Supplementary Table 1),run:Lestaurtinib_02795_R1,Plate:MR022",89.5 nM
same,potency estimated from few doses,"CHEK1; compound concentrations:100 nM and 1000 nM (sheet 'Lestaurtinib' of Supplementary Table 1),run:Lestaurtinib_02795_R2,Plate:MR022",80.2 nM
same,potency estimated from few doses,"CHEK1; compound concentrations:100 nM and 1000 nM (sheet 'Lestaurtinib' of Supplementary Table 1),run:Lestaurtinib_02795_R3,Plate:MR022",211 nM
same,potency estimated from few doses,"CHEK1; compound concentrations:100 nM and 1000 nM (sheet 'Lestaurtinib' of Supplementary Table 1),run:Lestaurtinib_02802_R1,Plate:MR029",84.3 nM
same,potency estimated from few doses,"CHEK1; compound concentrations:100 nM and 1000 nM (sheet 'Lestaurtinib' of Supplementary Table 1),run:Lestaurtinib_02802_R2,Plate:MR029",91.6 nM
same,potency estimated from few doses,"CHEK1; compound concentrations:100 nM and 1000 nM (sheet 'Lestaurtinib' of Supplementary Table 1),run:Lestaurtinib_02802_R3,Plate:MR029",91.6 nM
same,potency estimated from few doses,"CHEK1; compound concentrations:100 nM and 1000 nM (sheet 'Lestaurtinib' of Supplementary Table 1),run:Lestaurtinib_02896_R1,Plate:MR030",73.7 nM
same,potency estimated from few doses,"CHEK1; compound concentrations:100 nM and 1000 nM (sheet 'Lestaurtinib' of Supplementary Table 1),run:Lestaurtinib_02896_R2,Plate:MR030",70 nM
same,potency estimated from few doses,"CHEK1; compound concentrations:100 nM and 1000 nM (sheet 'Lestaurtinib' of Supplementary Table 1),run:Lestaurtinib_02896_R3,Plate:MR030",66.7 nM
same,potency estimated from few doses,"CHEK1; compound concentrations:100 nM and 1000 nM (sheet 'Lestaurtinib' of Supplementary Table 1),run:Lestaurtinib_03172_R2,Plate:MR031",83.5 nM
same,potency estimated from few doses,"CHEK1; compound concentrations:100 nM and 1000 nM (sheet 'Lestaurtinib' of Supplementary Table 1),run:Lestaurtinib_03172_R3,Plate:MR031",94.3 nM
same,potency estimated from few doses,"CHEK1; compound concentrations:100 nM and 1000 nM (sheet 'Lestaurtinib' of Supplementary Table 1),run:Lestaurtinib_03260_R3,Plate:MR033",67.9 nM
same,potency estimated from few doses,"ERN1; compound concentrations:100 nM and 1000 nM (sheet 'Lestaurtinib' of Supplementary Table 1),run:Lestaurtinib_02339_R1,Plate:MR001",97.9 nM
same,potency estimated from few doses,"ERN1; compound concentrations:100 nM and 1000 nM (sheet 'Lestaurtinib' of Supplementary Table 1),run:Lestaurtinib_02339_R2,Plate:MR001",65.8 nM
same,potency estimated from few doses,"ERN1; compound concentrations:100 nM and 1000 nM (sheet 'Lestaurtinib' of Supplementary Table 1),run:Lestaurtinib_02339_R3,Plate:MR001",47 nM
same,potency estimated from few doses,"ERN1; compound concentrations:100 nM and 1000 nM (sheet 'Lestaurtinib' of Supplementary Table 1),run:Lestaurtinib_02364_R1,Plate:MR002",75.2 nM
same,potency estimated from few doses,"ERN1; compound concentrations:100 nM and 1000 nM (sheet 'Lestaurtinib' of Supplementary Table 1),run:Lestaurtinib_02364_R2,Plate:MR002",58.2 nM
same,potency estimated from few doses,"ERN1; compound concentrations:100 nM and 1000 nM (sheet 'Lestaurtinib' of Supplementary Table 1),run:Lestaurtinib_02367_R1,Plate:MR003",83.4 nM
same,potency estimated from few doses,"ERN1; compound concentrations:100 nM and 1000 nM (sheet 'Lestaurtinib' of Supplementary Table 1),run:Lestaurtinib_02367_R3,Plate:MR003",76.1 nM
same,potency estimated from few doses,"ERN1; compound concentrations:100 nM and 1000 nM (sheet 'Lestaurtinib' of Supplementary Table 1),run:Lestaurtinib_02381_R1,Plate:MR004",44.2 nM
same,potency estimated from few doses,"ERN1; compound concentrations:100 nM and 1000 nM (sheet 'Lestaurtinib' of Supplementary Table 1),run:Lestaurtinib_02381_R2,Plate:MR004",58 nM
same,potency estimated from few doses,"ERN1; compound concentrations:100 nM and 1000 nM (sheet 'Lestaurtinib' of Supplementary Table 1),run:Lestaurtinib_02407_R1,Plate:MR005",74.7 nM
same,potency estimated from few doses,"ERN1; compound concentrations:100 nM and 1000 nM (sheet 'Lestaurtinib' of Supplementary Table 1),run:Lestaurtinib_02407_R3,Plate:MR005",65.8 nM
same,potency estimated from few doses,"ERN1; compound concentrations:100 nM and 1000 nM (sheet 'Lestaurtinib' of Supplementary Table 1),run:Lestaurtinib_02422_R1,Plate:MR006",64.3 nM
same,potency estimated from few doses,"ERN1; compound concentrations:100 nM and 1000 nM (sheet 'Lestaurtinib' of Supplementary Table 1),run:Lestaurtinib_02422_R2,Plate:MR006",68.1 nM
same,potency estimated from few doses,"ERN1; compound concentrations:100 nM and 1000 nM (sheet 'Lestaurtinib' of Supplementary Table 1),run:Lestaurtinib_02422_R3,Plate:MR006",67.9 nM
same,potency estimated from few doses,"ERN1; compound concentrations:100 nM and 1000 nM (sheet 'Lestaurtinib' of Supplementary Table 1),run:Lestaurtinib_02438_R1,Plate:MR008",49.4 nM
same,potency estimated from few doses,"ERN1; compound concentrations:100 nM and 1000 nM (sheet 'Lestaurtinib' of Supplementary Table 1),run:Lestaurtinib_02438_R2,Plate:MR008",63.9 nM
same,potency estimated from few doses,"ERN1; compound concentrations:100 nM and 1000 nM (sheet 'Lestaurtinib' of Supplementary Table 1),run:Lestaurtinib_02438_R3,Plate:MR008",64.3 nM
same,potency estimated from few doses,"ERN1; compound concentrations:100 nM and 1000 nM (sheet 'Lestaurtinib' of Supplementary Table 1),run:Lestaurtinib_02443_R1,Plate:MR009",67.3 nM
same,potency estimated from few doses,"ERN1; compound concentrations:100 nM and 1000 nM (sheet 'Lestaurtinib' of Supplementary Table 1),run:Lestaurtinib_02443_R2,Plate:MR009",58.1 nM
same,potency estimated from few doses,"ERN1; compound concentrations:100 nM and 1000 nM (sheet 'Lestaurtinib' of Supplementary Table 1),run:Lestaurtinib_02443_R3,Plate:MR009",63.3 nM
same,potency estimated from few doses,"ERN1; compound concentrations:100 nM and 1000 nM (sheet 'Lestaurtinib' of Supplementary Table 1),run:Lestaurtinib_02473_R1,Plate:MR010",52.6 nM
same,potency estimated from few doses,"ERN1; compound concentrations:100 nM and 1000 nM (sheet 'Lestaurtinib' of Supplementary Table 1),run:Lestaurtinib_02473_R2,Plate:MR010",60.5 nM
same,potency estimated from few doses,"ERN1; compound concentrations:100 nM and 1000 nM (sheet 'Lestaurtinib' of Supplementary Table 1),run:Lestaurtinib_02473_R3,Plate:MR010",69.9 nM
same,potency estimated from few doses,"ERN1; compound concentrations:100 nM and 1000 nM (sheet 'Lestaurtinib' of Supplementary Table 1),run:Lestaurtinib_02482_R3,Plate:MR011",54.1 nM
same,potency estimated from few doses,"ERN1; compound concentrations:100 nM and 1000 nM (sheet 'Lestaurtinib' of Supplementary Table 1),run:Lestaurtinib_02487_R1,Plate:MR012",58.2 nM
same,potency estimated from few doses,"ERN1; compound concentrations:100 nM and 1000 nM (sheet 'Lestaurtinib' of Supplementary Table 1),run:Lestaurtinib_02496_R1,Plate:MR013",79.9 nM
same,potency estimated from few doses,"ERN1; compound concentrations:100 nM and 1000 nM (sheet 'Lestaurtinib' of Supplementary Table 1),run:Lestaurtinib_02496_R2,Plate:MR013",82.7 nM
same,potency estimated from few doses,"ERN1; compound concentrations:100 nM and 1000 nM (sheet 'Lestaurtinib' of Supplementary Table 1),run:Lestaurtinib_02496_R3,Plate:MR013",62.6 nM
same,potency estimated from few doses,"ERN1; compound concentrations:100 nM and 1000 nM (sheet 'Lestaurtinib' of Supplementary Table 1),run:Lestaurtinib_02566_R2,Plate:MR014",99.9 nM
same,potency estimated from few doses,"ERN1; compound concentrations:100 nM and 1000 nM (sheet 'Lestaurtinib' of Supplementary Table 1),run:Lestaurtinib_02572_R2,Plate:MR015",67.3 nM
same,potency estimated from few doses,"ERN1; compound concentrations:100 nM and 1000 nM (sheet 'Lestaurtinib' of Supplementary Table 1),run:Lestaurtinib_02577_R1,Plate:MR016",81.4 nM
same,potency estimated from few doses,"ERN1; compound concentrations:100 nM and 1000 nM (sheet 'Lestaurtinib' of Supplementary Table 1),run:Lestaurtinib_02577_R2,Plate:MR016",61.5 nM
same,potency estimated from few doses,"ERN1; compound concentrations:100 nM and 1000 nM (sheet 'Lestaurtinib' of Supplementary Table 1),run:Lestaurtinib_02577_R3,Plate:MR016",56.2 nM
same,potency estimated from few doses,"ERN1; compound concentrations:100 nM and 1000 nM (sheet 'Lestaurtinib' of Supplementary Table 1),run:Lestaurtinib_02584_R1,Plate:MR017",49.6 nM
same,potency estimated from few doses,"ERN1; compound concentrations:100 nM and 1000 nM (sheet 'Lestaurtinib' of Supplementary Table 1),run:Lestaurtinib_02584_R2,Plate:MR017",50.5 nM
same,potency estimated from few doses,"ERN1; compound concentrations:100 nM and 1000 nM (sheet 'Lestaurtinib' of Supplementary Table 1),run:Lestaurtinib_02584_R3,Plate:MR017",79.4 nM
same,potency estimated from few doses,ERN1; [1],73.5 nM
same,potency estimated from few doses,"ERN1; compound concentrations:100 nM and 1000 nM (sheet 'Lestaurtinib' of Supplementary Table 1),run:Lestaurtinib_02601_R2,Plate:MR018",93.1 nM
same,potency estimated from few doses,ERN1; [2],63.8 nM
same,potency estimated from few doses,ERN1; [3],79.4 nM
same,potency estimated from few doses,ERN1; [4],83.8 nM
same,potency estimated from few doses,ERN1; [5],87.5 nM
same,potency estimated from few doses,"ERN1; compound concentrations:100 nM and 1000 nM (sheet 'Lestaurtinib' of Supplementary Table 1),run:Lestaurtinib_02624_R1,Plate:MR020",87.4 nM
same,potency estimated from few doses,ERN1; [6],94.5 nM
same,potency estimated from few doses,ERN1; [7],93.4 nM
same,potency estimated from few doses,"ERN1; compound concentrations:100 nM and 1000 nM (sheet 'Lestaurtinib' of Supplementary Table 1),run:Lestaurtinib_02724_R1,Plate:MR021",90.7 nM
same,potency estimated from few doses,"ERN1; compound concentrations:100 nM and 1000 nM (sheet 'Lestaurtinib' of Supplementary Table 1),run:Lestaurtinib_02724_R2,Plate:MR021",92.1 nM
same,potency estimated from few doses,ERN1; [8],78.5 nM
same,potency estimated from few doses,ERN1; [9],83.9 nM
same,potency estimated from few doses,"ERN1; compound concentrations:100 nM and 1000 nM (sheet 'Lestaurtinib' of Supplementary Table 1),run:Lestaurtinib_02741_R2,Plate:MR023",80 nM
same,potency estimated from few doses,"ERN1; compound concentrations:100 nM and 1000 nM (sheet 'Lestaurtinib' of Supplementary Table 1),run:Lestaurtinib_02741_R3,Plate:MR023",69.3 nM
same,potency estimated from few doses,ERN1; [10],74.4 nM
same,potency estimated from few doses,"ERN1; compound concentrations:100 nM and 1000 nM (sheet 'Lestaurtinib' of Supplementary Table 1),run:Lestaurtinib_02752_R2,Plate:MR025",57.7 nM
